# Experimental data as given in the supplement of paper PMC10849652.
# Of roughly 8,800 targets only a part is listed; those with a hit were picked by preference. About 0.5% of all pairs of compound and target were hits. A number with no mark means an inactive call.
# Key:
# Assay in all cases: log2 fold change, soluble protein after heating vs DMSO (PISA); higher = thermal stabilisation; K562 lysate, 10 uM; active = over 0.2 and 3.5 SD of the protein, either way, in both replicates (recomputed)
# [1] = compound: C#Cc1cccc(Nc2ncnc3cc(OCCOC)c(OCCOC)cc23)c1 [erlotinib]
# Outline: (§1)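 A 30 min treatment with 10 μM compound was applied to crude K562 extract at 1 mg/mL protein in PBS pH 7.4 with 1 mM MgCl2. Heating for 3 min spanned 48°C-58°C, after which aliquots were pooled, adjusted to 0.5% NP-40 at 4°C and spun at 21,000xg for 90 min. TMTpro 16plex LC-MS/MS of the supernatant, with channel sums equalised, gave values recorded as log-two fold change in thermal stability against solvent controls, from duplicates.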
# [2] = compound: C/C(=N\NC(=O)C1=CC(=CC=C1)S(=O)(=O)N2CCOCC2)/C3=C(C=CC(=C3)Cl)O
# Outline: as §1
# [3] = compound: C1=CC(=CC=C1C2=NC3=C(N2)C=C(C=C3)C(=O)N)OC4=CC=C(C=C4)Cl
# Outline: as §1
# [4] = compound: C1=CC2=C(C=CC(=C2)/C=C\3/C(=O)NC(=NCC4=CC=CS4)S3)N=C1
# Outline: as §1
# [5] = compound: C1=CC2=NC=CN=C2C=C1/C=C/3\C(=O)NC(=O)S3
# Outline: as §1
# [6] = compound: C1=CC=C(C=C1)C2=NC(=C(N2)C3=CC=NC=C3)C4=CC(=C(C=C4)Cl)O
# Outline: as §1
# [7] = compound: C1=CC=C2C(=C1)C3=NNC4=CC=CC(=C43)C2=O
# Outline: as §1
# [8] = compound: C1CCN(C1)C(=O)NC2=CC=CC(=C2)NC3=NC=C(C(=N3)NCCC4=CN=CN4)Br
# Outline: as §1
# [9] = compound: C1CN(CCC1(CC2=CC=C(C=C2)Cl)N)C3=NC=NC4=C3C=CN4
# Outline: as §1
# [10] = compound: C1COCCN1CCN2C3=CC=CC=C3N=C2NC(=O)C4=CC(=CC=C4)[N+](=O)[O-] [IRAK-1-4 Inhibitor I]
# Outline: as §1
# [11] = compound: C=CC(=O)N1CCC[C@@H](n2nc(-c3ccc(Oc4ccccc4)cc3)c3c(N)ncnc32)C1 [ibrutinib]
# Outline: as §1
# [12] = compound: CC(=O)c1cnc2ccc(-c3cc(Cl)c(O)c(Cl)c3)nc2c1N[C@H]1CC[C@H](CN(C)C)CC1
# Outline: as §1
# [13] = compound: CC(C)(C)Cn1c(N)nc2ccc(-c3[nH]c(C(C)(C)C)nc3-c3ccc(F)cc3)nc21 [ralimetinib]
# Outline: as §1
# [14] = compound: CC(C)(O)CC(=O)NCCn1ccc2ncnc(Nc3ccc(Oc4cccc(C(F)(F)F)c4)c(Cl)c3)c21
# Outline: as §1
# [15] = compound: CC(C)C1=C2N=C(C=C(N2N=C1)NCC3=CC=CC=C3)NCCCCCCN
# Outline: as §1
# [16] = compound: CC1=C(C(CC(=O)N1)C2=CC=C(C=C2)C(F)(F)F)C(=O)NC3=C(C=C4C(=C3)C=NN4)F
# Outline: as §1
# [17] = compound: CC1=C(C2=C(C=C1)C(=O)C3=CC=CC=C3N2CCCN)C
# Outline: as §1
# [18] = compound: CC1=C(C=C(C=C1)NC(=O)C2=CC(=CC=C2)C(C)(C)C#N)NC3=CC4=C(C=C3)N=CN(C4=O)C
# Outline: as §1
# [19] = compound: CC1=C(C=C(C=C1)NC(=O)C2=CC(=CC=C2)N(C)C)NC(=O)C3=CC=C(C=C3)O
# Outline: as §1
# [20] = compound: CC1=CC=C(C=C1)SC2=C3C=C(SC3=CN=C2)C(=O)N
# Outline: as §1
# Chain of UniProt P49643 (P49643 whole entry, looked up): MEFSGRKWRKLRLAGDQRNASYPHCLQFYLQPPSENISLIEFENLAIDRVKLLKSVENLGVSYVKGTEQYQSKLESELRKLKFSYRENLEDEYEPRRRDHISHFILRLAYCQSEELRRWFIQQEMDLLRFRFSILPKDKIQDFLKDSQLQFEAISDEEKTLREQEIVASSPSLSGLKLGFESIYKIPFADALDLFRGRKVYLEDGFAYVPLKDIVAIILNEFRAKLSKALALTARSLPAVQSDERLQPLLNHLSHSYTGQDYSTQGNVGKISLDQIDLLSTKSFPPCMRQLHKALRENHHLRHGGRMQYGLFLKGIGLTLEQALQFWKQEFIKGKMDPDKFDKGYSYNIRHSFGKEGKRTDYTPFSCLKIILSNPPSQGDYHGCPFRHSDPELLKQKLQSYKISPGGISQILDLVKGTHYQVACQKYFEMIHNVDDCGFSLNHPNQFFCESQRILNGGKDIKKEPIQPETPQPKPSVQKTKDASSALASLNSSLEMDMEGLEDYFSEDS
# Chain of UniProt Q96PU8 (Q96PU8 whole entry, looked up): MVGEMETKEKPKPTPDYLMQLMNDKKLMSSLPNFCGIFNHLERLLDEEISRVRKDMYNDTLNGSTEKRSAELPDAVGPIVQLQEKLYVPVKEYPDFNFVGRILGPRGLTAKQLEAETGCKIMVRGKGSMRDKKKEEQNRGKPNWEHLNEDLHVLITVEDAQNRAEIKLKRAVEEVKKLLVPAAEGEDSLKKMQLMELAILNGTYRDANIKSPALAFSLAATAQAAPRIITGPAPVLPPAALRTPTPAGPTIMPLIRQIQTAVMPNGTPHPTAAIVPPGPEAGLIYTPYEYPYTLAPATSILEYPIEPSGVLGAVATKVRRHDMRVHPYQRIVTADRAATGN
# Chain of UniProt O94913 (O94913 whole entry, looked up): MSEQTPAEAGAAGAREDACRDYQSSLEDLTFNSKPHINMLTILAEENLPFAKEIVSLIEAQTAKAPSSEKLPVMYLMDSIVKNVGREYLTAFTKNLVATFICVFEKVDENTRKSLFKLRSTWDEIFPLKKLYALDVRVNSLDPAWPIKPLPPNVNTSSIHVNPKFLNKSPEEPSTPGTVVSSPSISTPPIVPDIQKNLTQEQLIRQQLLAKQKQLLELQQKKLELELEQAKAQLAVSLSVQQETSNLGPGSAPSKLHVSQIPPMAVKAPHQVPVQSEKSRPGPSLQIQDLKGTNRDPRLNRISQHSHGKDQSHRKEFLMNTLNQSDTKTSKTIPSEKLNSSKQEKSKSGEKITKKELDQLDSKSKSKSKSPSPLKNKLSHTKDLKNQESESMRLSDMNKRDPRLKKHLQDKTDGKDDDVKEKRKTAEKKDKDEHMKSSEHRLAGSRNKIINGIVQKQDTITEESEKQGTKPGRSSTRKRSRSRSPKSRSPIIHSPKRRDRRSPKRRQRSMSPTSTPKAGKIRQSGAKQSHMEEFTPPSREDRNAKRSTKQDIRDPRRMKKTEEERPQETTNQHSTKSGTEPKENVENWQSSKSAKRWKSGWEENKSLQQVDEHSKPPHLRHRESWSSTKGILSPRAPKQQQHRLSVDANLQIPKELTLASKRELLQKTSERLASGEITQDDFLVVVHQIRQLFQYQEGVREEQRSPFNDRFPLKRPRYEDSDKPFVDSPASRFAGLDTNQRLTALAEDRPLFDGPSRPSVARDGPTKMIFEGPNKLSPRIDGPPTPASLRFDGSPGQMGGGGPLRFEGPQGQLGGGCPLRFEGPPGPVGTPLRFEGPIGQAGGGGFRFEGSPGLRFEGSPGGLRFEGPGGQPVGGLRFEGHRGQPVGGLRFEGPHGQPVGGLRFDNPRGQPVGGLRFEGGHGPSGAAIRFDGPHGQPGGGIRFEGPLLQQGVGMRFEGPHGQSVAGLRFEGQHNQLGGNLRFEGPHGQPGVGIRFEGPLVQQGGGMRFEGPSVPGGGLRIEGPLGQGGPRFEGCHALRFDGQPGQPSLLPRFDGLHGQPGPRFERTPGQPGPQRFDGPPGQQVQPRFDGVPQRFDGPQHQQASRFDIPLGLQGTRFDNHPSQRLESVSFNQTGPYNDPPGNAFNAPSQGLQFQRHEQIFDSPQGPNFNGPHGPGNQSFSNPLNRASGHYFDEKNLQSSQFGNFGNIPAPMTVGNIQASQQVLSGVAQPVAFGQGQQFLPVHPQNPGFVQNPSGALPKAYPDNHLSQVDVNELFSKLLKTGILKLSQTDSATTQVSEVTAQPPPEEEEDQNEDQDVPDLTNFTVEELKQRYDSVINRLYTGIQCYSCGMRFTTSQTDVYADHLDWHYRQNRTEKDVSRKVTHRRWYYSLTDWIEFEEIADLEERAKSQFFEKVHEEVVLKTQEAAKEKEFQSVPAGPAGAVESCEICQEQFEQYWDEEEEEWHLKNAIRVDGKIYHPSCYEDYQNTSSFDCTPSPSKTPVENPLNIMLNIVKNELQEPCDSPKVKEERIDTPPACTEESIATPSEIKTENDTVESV
# Chain of UniProt Q8TBX8 (Q8TBX8 whole entry, looked up): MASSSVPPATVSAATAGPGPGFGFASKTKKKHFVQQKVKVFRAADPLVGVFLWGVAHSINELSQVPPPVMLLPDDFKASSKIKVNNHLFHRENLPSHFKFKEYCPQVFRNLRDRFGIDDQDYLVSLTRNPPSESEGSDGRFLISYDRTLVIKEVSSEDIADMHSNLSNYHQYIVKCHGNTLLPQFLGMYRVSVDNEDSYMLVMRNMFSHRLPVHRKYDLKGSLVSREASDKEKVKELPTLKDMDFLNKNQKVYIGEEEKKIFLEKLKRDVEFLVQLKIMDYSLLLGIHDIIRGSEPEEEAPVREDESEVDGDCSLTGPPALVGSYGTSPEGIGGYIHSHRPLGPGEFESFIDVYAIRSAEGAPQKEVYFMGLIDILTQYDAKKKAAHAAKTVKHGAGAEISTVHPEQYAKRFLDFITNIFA
# Chain of UniProt P14314 (P14314 whole entry, looked up): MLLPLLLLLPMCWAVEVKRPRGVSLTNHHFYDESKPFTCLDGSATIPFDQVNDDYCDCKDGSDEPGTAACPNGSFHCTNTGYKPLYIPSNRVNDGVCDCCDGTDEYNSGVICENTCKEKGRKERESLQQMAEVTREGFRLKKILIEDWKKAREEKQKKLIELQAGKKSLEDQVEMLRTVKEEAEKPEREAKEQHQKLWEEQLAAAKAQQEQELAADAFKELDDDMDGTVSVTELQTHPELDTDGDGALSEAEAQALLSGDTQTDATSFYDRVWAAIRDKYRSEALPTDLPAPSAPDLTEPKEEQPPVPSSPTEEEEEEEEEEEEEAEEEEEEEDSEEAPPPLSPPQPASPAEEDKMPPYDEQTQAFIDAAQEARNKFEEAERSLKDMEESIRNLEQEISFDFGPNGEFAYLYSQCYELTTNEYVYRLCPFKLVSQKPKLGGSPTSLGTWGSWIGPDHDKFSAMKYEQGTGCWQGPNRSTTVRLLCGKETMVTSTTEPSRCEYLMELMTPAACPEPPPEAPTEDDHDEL
# Chain of UniProt Q14289 (Q14289 whole entry, looked up): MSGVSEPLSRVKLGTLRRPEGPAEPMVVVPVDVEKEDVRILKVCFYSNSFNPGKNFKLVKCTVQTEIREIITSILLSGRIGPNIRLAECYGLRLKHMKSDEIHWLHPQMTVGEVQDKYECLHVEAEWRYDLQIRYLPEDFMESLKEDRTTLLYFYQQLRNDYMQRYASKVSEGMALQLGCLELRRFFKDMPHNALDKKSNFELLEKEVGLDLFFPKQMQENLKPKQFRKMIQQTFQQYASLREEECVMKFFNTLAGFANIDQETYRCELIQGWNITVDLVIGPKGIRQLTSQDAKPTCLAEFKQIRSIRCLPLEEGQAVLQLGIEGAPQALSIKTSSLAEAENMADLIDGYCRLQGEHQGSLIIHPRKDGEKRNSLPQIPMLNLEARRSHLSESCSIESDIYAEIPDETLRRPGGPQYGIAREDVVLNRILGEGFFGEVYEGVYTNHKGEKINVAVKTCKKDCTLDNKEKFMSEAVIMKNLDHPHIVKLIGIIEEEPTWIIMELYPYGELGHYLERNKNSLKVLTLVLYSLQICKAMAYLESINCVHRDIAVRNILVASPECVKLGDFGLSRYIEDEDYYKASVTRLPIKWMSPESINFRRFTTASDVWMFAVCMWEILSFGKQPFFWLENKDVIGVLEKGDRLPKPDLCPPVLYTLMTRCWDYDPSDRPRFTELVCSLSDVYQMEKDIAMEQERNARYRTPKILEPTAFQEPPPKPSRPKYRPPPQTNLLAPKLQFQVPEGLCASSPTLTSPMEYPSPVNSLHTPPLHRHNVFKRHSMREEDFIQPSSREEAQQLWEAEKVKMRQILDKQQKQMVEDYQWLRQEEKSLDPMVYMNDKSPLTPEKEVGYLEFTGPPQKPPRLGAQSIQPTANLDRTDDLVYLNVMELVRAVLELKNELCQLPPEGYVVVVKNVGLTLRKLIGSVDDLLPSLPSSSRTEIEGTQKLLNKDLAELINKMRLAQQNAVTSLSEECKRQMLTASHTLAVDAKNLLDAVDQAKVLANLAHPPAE
# Chain of UniProt P57721 (P57721 whole entry, looked up): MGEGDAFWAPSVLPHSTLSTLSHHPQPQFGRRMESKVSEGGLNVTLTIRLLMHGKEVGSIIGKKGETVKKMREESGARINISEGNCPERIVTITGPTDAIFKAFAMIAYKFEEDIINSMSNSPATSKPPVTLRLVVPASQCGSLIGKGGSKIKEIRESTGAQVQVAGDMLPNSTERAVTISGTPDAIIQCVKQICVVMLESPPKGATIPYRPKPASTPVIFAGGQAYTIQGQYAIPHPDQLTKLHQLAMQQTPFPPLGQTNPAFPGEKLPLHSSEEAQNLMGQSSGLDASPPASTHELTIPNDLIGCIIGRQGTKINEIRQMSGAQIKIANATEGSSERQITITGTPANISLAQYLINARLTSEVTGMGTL
Target,log2 fold change [1],log2 fold change [2],log2 fold change [3],log2 fold change [4],log2 fold change [5],log2 fold change [6],log2 fold change [7],log2 fold change [8],log2 fold change [9],log2 fold change [10],log2 fold change [11],log2 fold change [12],log2 fold change [13],log2 fold change [14],log2 fold change [15],log2 fold change [16],log2 fold change [17],log2 fold change [18],log2 fold change [19],log2 fold change [20]
PRIM2 (UniProt P49643),0.05,-0.12,0.032,0.007,-0.006,0.011,0.005,-0.016,0.017,0.027,0.067,-0.05,0.041,-0.025,-0.001,0.015,-0.043,0.028,0.054,0.009
PTK2B (UniProt Q14289),0.024,-0.012,0.001,-0.012,-0.053,0.027,0.066,0.067,-0.068,0.077,0.014,0.073,-0.04,-0.072,-0.005,-0.039,-0.001,-0.049,0.013,-0.022
PPP1R8 (UniProt Q12972),0.002,-0.032,0.029,0.002,-0.012,0.008,0.007,-0.009,0.02,0.008,-0.029,-0.026,-0.039,-0.031,0.011,-0.011,-0.034,0.002,-0.036,-0.028
PRKCSH (UniProt P14314),-0.027,0.013,0.01,-0.012,-0.012,0.023,0.07,0.027,-0.027,0.005,-0.008,0.01,0.007,0.019,-0.026,-0.004,0.047,-0.057,0.001,0
PCBP2 (UniProt H3BRU6),0.094,-0.272,0.166,0.061,-0.057,-0.034,-0.15,-0.196,-0.096,0.009,0.046,0.016,0.031,-0.018,-0.036,-0.055,0.001,0.141,0.039,-0.031
PCF11 (UniProt O94913),0.031,-0.063,0.014,0.008,-0.044,-0.025,-0.028,0.005,0.005,-0.017,-0.027,-0.006,-0.005,-0.02,0.022,0.03,-0.02,-0.021,0.045,-0.02
PRKDC (UniProt P78527),0.021,-0.064,-0.029,0.135,0.927 (active),0.037,0.068,0.122,-0.041,0.02,0.096,0.318,0.033,0.01,-0.014,-0.021,0.031,-0.057,0.038,-0.01
QKI (UniProt Q96PU8),-0.023,-0.018,-0.001,-0.005,0.012,-0.029,0.012,0.005,-0.034,0.027,-0.022,-0.012,-0.023,-0.027,0.029,0.065,0.069,-0.094,0.009,-0.023
POLB (UniProt P06746),0.012,0.009,0.075,0.069,-0.022,0.019,-0.061,-0.019,0.026,-0.062,-0.011,-0.003,0.068,-0.042,0.083,0.017,-0.006,-0.027,-0.034,-0.003
PIP4K2C (UniProt Q8TBX8),0.104,-0.289,0.033,0.004,0.496 (active),0.137,0.127,0.231,-0.055,-0.005,0.012,0.277,0.039,-0.055,-0.055,-0.047,-0.027,0.03,-0.027,-0.031
PCBP3 (UniProt P57721),0.005,0.028,0.021,-0.031,0.02,0.02,0.029,-0.003,0.021,-0.005,-0.026,-0.007,-0.005,-0.021,0,-0.04,-0.006,0.053,-0.02,-0.028
PRKCSH (UniProt K7ELL7),-0.01,-0.124,0.004,-0.056,0,-0.036,-0.061,-0.096,-0.038,-0.039,-0.05,0.018,0.049,-0.051,0.049,0.006,-0.017,-0.019,0.005,-0.052
